Records with an inconclusive call do not appear. Calls of active or inactive are those of the source. The call rests on the fitted dose curve; in most records, active means well fitted cell-killing curve with a large enough effect; inconclusive means small, poorly fitted or top-dose-only effect, or effect the other way; inactive means no such curve, though single readings can be large or run the other way.
Experiments:
[1] = Quantitative High-Throughput drug screen in 47 multiple myeloma cell lines against the NCATS MIPE library collection: MM1R_ATCC cell viability assay (AID 1918981); further: nearly all actives have a fitted effect of over 35% in size; further: potency means the concentration at half of the fitted maximal effect
In short: (§1)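 ATP-based CellTiter-Glo luminescence after 48 h drug exposure (37 °C, 5% CO2) of 500 myeloma cells per well. DMSO-only wells set 100% viability, media-only wells 0%; MIPE 4.0 library added by pin tool.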

[2] = Quantitative High-Throughput drug screen in 47 multiple myeloma cell lines against the NCATS MIPE library collection: OCIMY5_PLB cell viability assay (AID 1918988); further: potency means the concentration at half of the fitted maximal effect; nearly all actives have a fitted effect of over 65% in size
In short: as §1

[3] = Quantitative High-Throughput drug screen in 47 multiple myeloma cell lines against the NCATS MIPE library collection: U266_ATCC cell viability assay (AID 1919864); further: nearly all actives have a fitted effect of over 35% in size; further: potency means the concentration at half of the fitted maximal effect
In short: as §1

[4] = Quantitative High-Throughput drug screen in 47 multiple myeloma cell lines against the NCATS MIPE library collection: XG6_PLB cell viability assay (AID 1919865); further: nearly all actives have a fitted effect of over 40% in size; further: potency means the concentration at half of the fitted maximal effect
In short: as §1

[5] = Quantitative High-Throughput drug screen in 47 multiple myeloma cell lines against the NCATS MIPE library collection: UTMC2_PLB cell viability assay (AID 1919868); settings: CellTiter-Glo ATP luminescence, 48 h; viability (% of DMSO control): at 45.8 µM (top of the series); further: nearly all actives have a fitted effect of over 55% in size; further: potency means the concentration at half of the fitted maximal effect
In short: as §1

[6] = Quantitative High-Throughput drug screen in 47 multiple myeloma cell lines against the NCATS MIPE library collection: KMS11_JCRBsus cell viability assay (AID 1919873); further: nearly all actives have a fitted effect of over 50% in size; further: potency means the concentration at half of the fitted maximal effect
In short: as §1

[7] = Quantitative High-Throughput drug screen in 47 multiple myeloma cell lines against the NCATS MIPE library collection: OCIMY7_PLB cell viability assay (AID 1918987); settings: OCI-MY7 myeloma viability, CellTiter-Glo ATP, 48 h; viability (% of DMSO): at 45.8 µM (top of the series); further: potency means the concentration at half of the fitted maximal effect; nearly all actives have a fitted effect of over 65% in size
In short: as §1

[8] = Quantitative High-Throughput drug screen in 47 multiple myeloma cell lines against the NCATS MIPE library collection: OPM1_PLB cell viability assay (AID 1918989); further: nearly all actives have a fitted effect of over 40% in size; further: potency means the concentration at half of the fitted maximal effect
In short: as §1

[9] = Quantitative High-Throughput drug screen in 47 multiple myeloma cell lines against the NCATS MIPE library collection: XG1_PLB cell viability assay (AID 1919866); further: nearly all actives have a fitted effect of over 35% in size; further: potency means the concentration at half of the fitted maximal effect
In short: as §1

[10] = Quantitative High-Throughput drug screen in 47 multiple myeloma cell lines against the NCATS MIPE library collection: PE2_PLB cell viability assay (AID 1919869); further: nearly all actives have a fitted effect of over 35% in size; further: potency means the concentration at half of the fitted maximal effect
In short: as §1

[11] = Quantitative High-Throughput drug screen in 47 multiple myeloma cell lines against the NCATS MIPE library collection: RPMI8226_ATCC cell viability assay (AID 1919871); further: nearly all actives have a fitted effect of over 30% in size; further: potency means the concentration at half of the fitted maximal effect
In short: as §1

[12] = Quantitative High-Throughput drug screen in 47 multiple myeloma cell lines against the NCATS MIPE library collection: OPM2_DSMZ cell viability assay (AID 1919872); further: nearly all actives have a fitted effect of over 30% in size
In short: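 Inhibition of cell viability is measured here. Each line was plated at 500 cells per well, treated with MIPE 4.0 drugs, kept 48 hours at 37C, then assayed for ATP content by CellTiter-Glo luminescence.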

[13] = Quantitative High-Throughput drug screen in 47 multiple myeloma cell lines against the NCATS MIPE library collection: L363_DSMZ cell viability assay (AID 1918984); further: nearly all actives have a fitted effect of over 40% in size; further: potency means the concentration at half of the fitted maximal effect
In short: as §1

[14] = Quantitative High-Throughput drug screen in 47 multiple myeloma cell lines against the NCATS MIPE library collection: KMS34_JCRB cell viability assay (AID 1918985); further: nearly all actives have a fitted effect of over 40% in size; further: potency means the concentration at half of the fitted maximal effect
In short: as §1

[15] = Quantitative High-Throughput drug screen in 47 multiple myeloma cell lines against the NCATS MIPE library collection: SKMM1_PLB cell viability assay (AID 1919863); settings: SKMM1 myeloma viability, CellTiter-Glo ATP, 48 h; viability: stronger effect = lower value; further: nearly all actives have a fitted effect of over 35% in size; further: potency means the concentration at half of the fitted maximal effect
In short: as §1

[16] = Quantitative High-Throughput drug screen in 47 multiple myeloma cell lines against the NCATS MIPE library collection: PCM6_Riken cell viability assay (AID 1919870); further: nearly all actives have a fitted effect of over 30% in size; further: potency means the concentration at half of the fitted maximal effect
In short: as §1

[17] = Quantitative High-Throughput drug screen in 47 multiple myeloma cell lines against the NCATS MIPE library collection: KMS28BM_JCRB cell viability assay (AID 1919874); further: nearly all actives have a fitted effect of over 35% in size; further: potency means the concentration at half of the fitted maximal effect
In short: as §1

[18] = Quantitative High-Throughput drug screen in 47 multiple myeloma cell lines against the NCATS MIPE library collection: LP1_DSMZ cell viability assay (AID 1918982); further: nearly all actives have a fitted effect of over 35% in size
In short: as §1

[19] = Quantitative High-Throughput drug screen in 47 multiple myeloma cell lines against the NCATS MIPE library collection: KMS28PE_JCRB cell viability assay (AID 1918983); further: nearly all actives have a fitted effect of over 35% in size
In short: as §1

[20] = Quantitative High-Throughput drug screen in 47 multiple myeloma cell lines against the NCATS MIPE library collection: VP6_DJ cell viability assay (AID 1919867)
In short: as §1

CC(=O)O[C@]1(C(C)=O)CC[C@@H]2[C@@H]3C[C@H](C)C4=CC(=O)CC[C@]4(C)[C@H]3CC[C@@]21C
inactive: Potency [5]
active: Potency [1] 20.9 µM | Potency [2] 16.6 µM | Potency [3] 20.9 µM | Potency [4] 23.5 µM | Potency [6] 20.9 µM

O=c1c(-c2ccc(O)cc2)coc2cc(OC3O[C@H](CO)[C@H](O)[C@H](O)[C@H]3O)cc(O)c12 (some centres not stated)
active: Potency [1] 16.6 µM | Potency [7] 1.48 µM | Potency [2] 1.48 µM | Potency [8] 7.43 µM | Potency [3] 8.33 µM | Potency [4] 1.32 µM | Potency [9] 1.18 µM | Potency [5] 5.9 µM | Potency [10] 9.35 µM | Potency [11] 16.6 µM
inactive: Potency [12]

O=c1cc(-c2ccccc2)oc2cc(O)cc(O)c12
inactive: Potency [1] | Potency [14] | Potency [8] | viability [15] 139% | Potency [3] | Potency [11] | Potency [12] | Potency [17]
active: Potency [13] 16.6 µM | Potency [16] 20.9 µM

NC(=O)c1cccc2[nH]c(-c3ccc([C@H]4CCCN4)cc3F)nc12
active: Potency [13] 14.8 µM | Potency [2] 20.9 µM | Potency [8] 14.8 µM | Potency [9] 8.33 µM | Potency [20] 14.8 µM | Potency [10] 16.6 µM
inactive: Potency [18] | Potency [19] | Potency [5] | Potency [11] | Potency [12] | Potency [6] | Potency [17]

Nc1ncnc2c1ncn2[C@@H]1O[C@H](CO)C[C@@H]1O
inactive: Potency [1] | Potency [13] | Potency [8] | Potency [4] | Potency [9] | Potency [10] | Potency [12]
active: Potency [15] 18.7 µM | Potency [3] 26.4 µM | Potency [6] 37.2 µM

CC(C)(Cc1ccc2ccccc2c1)NC[C@@H](O)COc1cccc(Cl)c1C#N
active: Potency [8] 6.62 µM
inactive: Potency [18] | Potency [19] | Potency [14] | viability [15] 126% | Potency [3] | Potency [4] | Potency [9] | Potency [5] | Potency [10] | Potency [16] | Potency [12] | Potency [6] | Potency [17]

N#C[C@H]1C[C@H]2C[C@@H]2N1C(=O)[C@@H](N)C12CC3CC(CC(O)(C3)C1)C2
inactive: Potency [18] | Potency [19] | Potency [13] | Potency [14] | Potency [8] | viability [15] 119% | Potency [3] | Potency [9] | Potency [11] | Potency [12]
active: Potency [10] 0.0026 µM

CN[C@@H](C)C(=O)N[C@H]1CN(C(=O)CC(C)C)CC[C@H]2CC[C@@H](C(=O)NC(c3ccccc3)c3ccccc3)N2C1=O
active: Potency [1] 14.8 µM | Potency [2] 20.9 µM | Potency [8] 14.8 µM | Potency [4] 1.32 µM | Potency [9] 13.2 µM | Potency [10] 9.35 µM
inactive: Potency [12]

CO[C@H]1C=CO[C@@]2(C)Oc3c(C)c(O)c4c(O)c(c5c(c4c3C2=O)NC2(CCN(CC(C)C)CC2)N=5)=NC(=O)C(C)=CC=C[C@H](C)[C@H](O)[C@@H](C)[C@@H](O)[C@@H](C)[C@H](OC(C)=O)[C@H]1C
inactive: Potency [13] | Potency [8] | viability [15] 99.2% | Potency [3] | Potency [5] | Potency [10] | Potency [12] | Potency [6] | Potency [17]
active: Potency [1] 10.5 µM | Potency [7] 4.18 µM | Potency [2] 23.5 µM | Potency [9] 20.9 µM | Potency [20] 16.6 µM | Potency [11] 16.6 µM

COCCOc1nc(-c2ccc(Cl)c(Cl)c2)n(-c2ccc(NC(=O)CCl)cc2)n1
active: Potency [1] 14.8 µM | Potency [13] 8.33 µM | Potency [14] 18.7 µM | Potency [7] 16.6 µM | Potency [2] 20.9 µM | Potency [8] 20.9 µM | Potency [3] 26.4 µM | Potency [4] 14.8 µM | Potency [9] 16.6 µM | Potency [20] 20.9 µM | Potency [5] 20.9 µM | Potency [10] 18.7 µM | Potency [11] 20.9 µM | Potency [17] 16.6 µM
inactive: Potency [12]

C=C1C(=O)OC(CCCCCCCC)C1C(=O)O (configuration not stated)
active: Potency [7] 11.8 µM | Potency [8] 20.9 µM | Potency [4] 20.9 µM | Potency [9] 14.8 µM | Potency [16] 23.5 µM
inactive: Potency [18] | Potency [19] | Potency [13] | Potency [14] | Potency [12] | Potency [17]

O=C1NC(=O)C(=Cc2ccc(-c3ccc(F)cc3)o2)S1
active: Potency [1] 2.09 µM | Potency [13] 3.72 µM | Potency [4] 18.7 µM | Potency [20] 14.8 µM | Potency [10] 8.33 µM | Potency [16] 7.43 µM
inactive: Potency [3] | Potency [5] | Potency [12] | Potency [6] | Potency [17]

N#CC(=C(N)Sc1ccccc1N)C(C#N)=C(N)Sc1ccccc1N
inactive: Potency [12]
active: Potency [1] 1.18 µM | Potency [13] 10.5 µM | Potency [7] 0.662 µM | Potency [8] 20.9 µM | Potency [15] 1.32 µM | Potency [3] 5.26 µM | Potency [4] 14.8 µM | Potency [9] 9.35 µM | Potency [5] 8.33 µM | Potency [10] 18.7 µM | Potency [11] 10.5 µM | Potency [6] 8.33 µM
